# Assay outcomes from PubChem.
# Rows were chosen to be rich in hits. Some 9.2% of all compounds tested hit in one or more screens of this group.
# SMN2 splice up – increases expression of the SMN2 splice variant; AID 1458; 2.8% of 210,000 active; HEK293 SMN2-luciferase splicing reporter, luminescence, 30-36 h; Potency, µM (top dose mostly 46.1 µM), inactives show at the top dose activity change, positive = activation, hits mostly activators; note: % of control where 0% means no effect; nearly all actives have a fitted effect of over 55% in size
#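 HEK293 cells carry an SMN2 […]–luciferase reporter in which exon 7 inclusion puts luciferase in frame. Cells were plated 10-12 h before compound addition, then incubated 30-36 h at 37C. ONE-Glo luminescence was read; sodium butyrate at 4.5 mM final served as control.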
# NPC1 prom act – activates the NPC1 promoter; 2.4% of 320,000 active; Huh7 NPC1 promoter luciferase reporter, 24 h; Potency, µM (titrated, usually from 9.22 µM), inactives show at the top dose activation, hits mostly activators; note: % of control where 0% means no effect; nearly all actives have a fitted effect of over 60% in size
#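 Readout is luciferase luminescence, reflecting NPC1 promoter activation in stably transfected Huh7 cells after 24 h compound exposure at 37 °C in reduced-serum medium with 10% FBS.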
# ELG1 genotox – induces genotoxicity in HEK293T cells with luciferase-tagged ELG1. HEK293T ELG1-luciferase reporter, luminescence, 16 h. Potency, µM (top dose mostly 46 µM), without a hit: at the top dose activity change, positive = activation, most hits filed as activators. 1.3% of 330,000 active. AID 504466; note: % of control where 0% means no effect; nearly all actives have a fitted effect of over 60% in size
#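 Luminescence read-out: rising ELG1-luciferase signal, reflecting elevated ELG1 protein under genetic stress, flags genotoxic compounds. Cells were treated for 16 hr at 37 °C before ONE-Glo detection.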
# FLuc counter – counter-screen for miR-21 project: firefly luciferase inhibitors or activators. purified FLuc, Km substrates, luminescence inhibition. Potency, µM (series often up to 57.5 µM), inactives show top-dose activity change, negative = inhibition, usual class: inhibitors. P08659. 6.9% of 360,000 active. AID 588342;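 note: plate controls were vehicle for no effect and reference inhibitor for full effect; nearly all actives have a fitted effect of over 55% in size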
# Target sequence (P08659 whole entry, looked up): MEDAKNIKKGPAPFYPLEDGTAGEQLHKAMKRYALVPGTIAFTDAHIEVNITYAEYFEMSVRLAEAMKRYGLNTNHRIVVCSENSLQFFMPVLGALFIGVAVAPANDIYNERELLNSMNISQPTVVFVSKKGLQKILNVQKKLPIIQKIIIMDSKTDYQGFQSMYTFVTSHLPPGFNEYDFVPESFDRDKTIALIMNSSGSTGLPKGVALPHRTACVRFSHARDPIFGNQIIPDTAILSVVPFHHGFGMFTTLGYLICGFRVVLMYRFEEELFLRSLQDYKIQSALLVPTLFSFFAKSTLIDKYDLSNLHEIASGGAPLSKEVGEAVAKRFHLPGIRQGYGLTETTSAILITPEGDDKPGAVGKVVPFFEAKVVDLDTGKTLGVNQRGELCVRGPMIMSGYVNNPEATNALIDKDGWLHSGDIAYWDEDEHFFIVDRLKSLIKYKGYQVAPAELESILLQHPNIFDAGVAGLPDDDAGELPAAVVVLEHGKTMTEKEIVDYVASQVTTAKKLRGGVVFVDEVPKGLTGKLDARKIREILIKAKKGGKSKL
#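 Purified P. pyralis luciferase (10nM final) with 10uM D-luciferin and 10uM ATP (Km levels) in 50mM Tris acetate pH 7.5, 10mM Mg acetate, 0.01% Tween-20, 0.05% BSA; qHTS 6-point titration, ~60 µM downward; luminescence read.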
# Rab9 prom act – activates the Rab9 promoter | Huh7 Rab9 promoter-luciferase reporter, luminescence, 24 h | Potency, µM (series often up to 9.22 µM), without a hit: at the top dose activation, negative = inhibition, usual class: activators | 2.8% of 320,000 active; note: % of control where 0% means no effect; nearly all actives have a fitted effect of over 60% in size
#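 Using Huh7 cells stably transfected with Rab9 promoter–luciferase, compounds were incubated 24 h at 37 °C, 5% CO2; luciferase luminescence was read 10 min after reagent addition.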
# ELG1 DNA repair – blocks ELG1-dependent DNA repair in HEK293T cells; HEK293T ELG1-luciferase reporter, luminescence, 16 h; DNA damage induced by 5-fluorouridine; Potency, µM (titrated, usually from 46.1 µM), for the others: top-dose activity change, negative = inhibition, usual class: inhibitors; 2.3% of 330,000 active; note: % is set by controls: 0 for no effect and ±100 for the full control effect; nearly all actives have a fitted effect of over 55% in size
#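 Overnight (16 hr) co-exposure of 2,000 cells/well to 5-fluorouridine and compound at 37 °C preceded detection. Luciferase was quantified via ONE-Glo luminescence; loss of signal denotes inhibition.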
# Starred values were filed as active, the others as inactive; ? = inconclusive; · = not tested or not shown. Calls come from the whole dose curve; as a rule, active = well fitted curve in the direction sought with a large enough effect; inconclusive = small, poorly fitted or top-dose-only effect, or another doubt; inactive = no such curve, though single readings can be large; an effect the other way counts as inactive or inconclusive. Potency is the fitted concentration of half-maximal effect.
SMILES,SMN2 splice up,NPC1 prom act,ELG1 genotox,FLuc counter,Rab9 prom act,ELG1 DNA repair
Cn1c(-c2ccc3c(c2)OCO3)cc(=O)c2ccccc21,5.2%,-3.2%,-6.7%,-11.2%,-7.6%,-31.4%
COc1ccc(CC(=O)Nc2cccc(C(=O)Nc3cccc(C)c3)c2)cc1,·,-1.9%,5.5%,-6.1%,0.1%,-10.6%
CNC(=O)c1ccc(-c2nc(-c3ccccc3)cs2)cc1,15.8µM*,?,?,9.53µM*,3.98µM*,?
O=C(COC(=O)c1c[nH]c2ccccc12)Nc1cccc(F)c1,·,3.4%,1.1%,-5.9%,-2.7%,1.6%
O=S(=O)(/N=C(/Nc1nc2ccccc2s1)c1ccccc1)c1ccc(F)cc1,·,12.6%,14.5%,19µM*,?,?
COc1ccc(CC(=O)N2CCc3ccccc3C2)cc1,·,-5.2%,9.8%,?,-0.5%,?
O=[N+]([O-])c1ccccc1S(=O)(=O)Nc1ccc(-c2ccc(N3CCCC3)nn2)cc1,·,-2.2%,20.2%,-28.2%,26.2%,?
O=C(COc1ccc2ccc(=O)oc2c1)Nc1nccs1,·,2.24µM*,?,15.1µM*,2.82µM*,?
CC(C)(C)C(=O)O/N=C(\N)c1ccc(-c2csnn2)cc1,·,2.82µM*,?,7.57µM*,4.47µM*,?
O=S(=O)(Nc1cccc(-c2ccc(N3CCOCC3)nn2)c1)c1ccc(F)c(C(F)(F)F)c1,·,·,·,9.53µM*,·,·
CCCNC(=O)CSc1nc2nc(C)c(Cc3ccccc3Cl)c(C)n2n1,-6.3%,·,·,1.9%,·,·
COc1cc2cc(CN(Cc3cccnc3)C(=O)NCc3ccccc3)c(=O)[nH]c2cc1OC,43.0%,0.7%,1.0%,-0.6%,-0.1%,?
CCCOc1cccc(C(=O)N/N=C/c2ccoc2)c1,·,6.4%,?,13.5µM*,22.9%,?
COc1ccc(-c2csc3nc(-c4ccc(F)cc4)oc(=O)c23)cc1,-8.8%,·,·,-1.8%,·,·
Cc1ccccc1NC(=O)CCC(=O)N/N=C/c1cc([N+](=O)[O-])ccc1O,-5.9%,-0.7%,4.1%,0.4%,-0.9%,?
Cc1ccc(NC(=S)N2CCN(S(=O)(=O)c3ccc(C)cc3)CC2)cc1,·,3.5%,-6.2%,4.0%,-2.6%,-5.2%
Cc1cc(Nc2ccccc2)n(-c2nc3ccccc3[nH]2)n1,6.5%,-0.6%,-1.6%,?,-12.1%,-26.0%
O=C(NCC(O)c1ccccc1)c1ccccc1 (stereo unspecified),·,2.82µM*,?,21.3µM*,3.98µM*,?
O=C(O)c1ccc(-c2nc(-c3ccccc3)cs2)cc1,10µM*,1.41µM*,7.0%,6.01µM*,1µM*,?
Cc1ccc(/C=C/C(=O)c2ccc(O)cc2)cc1,·,19.1%,17.1%,2.13µM*,?,?
Nc1cc(N)nc(SCC(=O)Nc2ccc3c(c2)OCO3)n1,·,-1.2%,-2.4%,-0.5%,10.8%,-26.8%
COc1cccc(-c2ccc(SCC(=O)NC3CCCCC3)nn2)c1,·,-0.3%,-2.7%,15.1µM*,12.0%,-20.4%
Cc1noc(Cn2c(=O)c3ccccc3n(CC(=O)Nc3ccc(Cl)cc3)c2=O)n1,·,·,·,6.2%,·,·
Cc1cccc(OCCCC(=O)Nc2nccs2)c1C,·,-1.0%,-1.5%,-0.7%,-10.4%,-15.2%
Cc1ccnc(NC(=O)COc2ccccc2[N+](=O)[O-])c1,5.01µM*,2.24µM*,?,1.69µM*,?,?
O=C(CC1N=C2c3ccccc3N=C(SCc3cccc(Cl)c3)N2C1=O)NCCc1ccccc1 (stereo unspecified),·,·,·,-11.0%,·,·
COc1ccc(NC(=O)COc2ccc(C)cc2)c([N+](=O)[O-])c1,0.2%,2.82µM*,20.6µM*,?,?,?
COc1ccc(S(=O)(=O)NCc2ccncc2)cc1NC(=O)c1ccccc1,·,3.4%,-0.8%,0.0%,-10.6%,-23.3%
